# Measurements reported in PubChem BioAssay (NCATS).
# Results filed as inconclusive are left out. A call without a number means that no potency is given here. A number with no mark means an inactive call. Active and inactive are the calls of the source. Unless noted, calls follow the shape of the dose curve; as a rule, active = well fitted curve in the direction sought with a large enough effect; inconclusive = small, poorly fitted or top-dose-only effect, or another doubt; inactive = no such curve, though single readings can be large; an effect the other way counts as inactive or inconclusive.
# Experiments:
# [1] = target: Aldehyde dehydrogenase, mitochondrial (Homo sapiens) (UniProt P05091); test: qHTS for Inhibitors of the Aldehyde Dehydrogenase Family (ALDH2) Confirmatory screens (AID 2061303; active = well fitted inhibition curve with a large enough effect; title and protocol of this record describe different tests; also: nearly all actives have a fitted effect of over 45% in size; also: potency is read from the fitted curve at half-maximal effect)
# [2] = qHTS for Inhibitors of the Aldehyde Dehydrogenase Family (ALDH1A2, ALDH1A3, ALDH2, ALDH3A1) (AID 2061307); also: nearly all actives have a fitted effect of over 50% in size; as to potency: test system not described further here; potency is read from the fitted curve at half-maximal effect
# [3] = target: Aldehyde dehydrogenase, mitochondrial (Homo sapiens) (UniProt P05091); test: qHTS for Inhibitors of the Aldehyde Dehydrogenase Family (ALDH2) Primary screen (AID 2061308); also: nearly all actives have a fitted effect of over 55% in size; also: potency is read from the fitted curve at half-maximal effect
# [4] = target: Retinaldehyde dehydrogenase 3 (Homo sapiens) (UniProt P47895); test: qHTS for Inhibitors of the Aldehyde Dehydrogenase Family (ALDH1A3) Confirmatory screens (AID 2061311); also: nearly all actives have a fitted effect of over 60% in size; also: potency is read from the fitted curve at half-maximal effect
# [5] = target: Retinal dehydrogenase 2 (Homo sapiens) (UniProt O94788); test: qHTS for Inhibitors of the Aldehyde Dehydrogenase Family (ALDH1A2) Confirmation screens (AID 2061314); also: nearly all actives have a fitted effect of over 65% in size; also: potency is read from the fitted curve at half-maximal effect
# [6] = target: Retinaldehyde dehydrogenase 3 (Homo sapiens) (UniProt P47895); test: qHTS for Inhibitors of the Aldehyde Dehydrogenase Family (ALDH1A3) Primary screen (AID 2061315)
# [7] = target: Aldehyde dehydrogenase 1A1 (Homo sapiens) (UniProt P00352); test: qHTS for Inhibitors of the Aldehyde Dehydrogenase Family (ALDH1A1) Confirmatory screens (AID 2061316); also: nearly all actives have a fitted effect of over 65% in size; also: potency is read from the fitted curve at half-maximal effect
SMILES,Potency [1],Potency [2],Potency [3],Potency [4],Potency [5],Potency [6],Potency [7],"activity change, negative = inhibition [4]"
COc1ccc(C2Nc3ccccc3C(=O)N2Cc2ccc(Cl)cc2)cc1COc1ccc(NC(C)=O)cc1 (stereo not given),3.98 µM (active),2.25 µM (active),inactive,3.55 µM (active),12.7 µM (active),inactive,,
O=C(Nc1ccccc1)OCc1c(-c2ccccc2)no[n+]1[O-],inactive,11.3 µM (active),inactive,inactive,inactive,inactive,,
COc1cccc(OC2=NS(=O)(=O)c3ccccc32)c1,inactive,inactive,inactive,inactive,inactive,inactive,,
O=C(NC1CCCc2c1cnn2-c1ccc(F)cc1F)c1ccccn1 (stereo not given),inactive,inactive,inactive,inactive,inactive,inactive,inactive,
CCCCC(=O)N1CCC(C(=O)Nc2ccc([S+](=O)([O-])Nc3nccs3)cc2)CC1,inactive,inactive,inactive,inactive,inactive,inactive,,
O=C1NS(=O)(=O)c2cc3c(cc21)C(=O)NS3(=O)=O,inactive,inactive,inactive,inactive,inactive,inactive,,
O=C(O)c1ccc2c(c1)C(=O)N([C@]1(C(=O)O)C[C@H]1c1ccccc1)C2=O,inactive,inactive,inactive,inactive,inactive,inactive,,
c1cncc(CNc2ncnc3ccc(-c4ccoc4)cc23)c1,inactive,inactive,inactive,inactive,inactive,inactive,,
NC(=O)C1CCN(c2nc(-c3ccc([N+](=O)[O-])cc3)cs2)CC1,25.1 µM (active),11.3 µM (active),inactive,22.5 µM (active),3.18 µM (active),inactive,,
CCCCN(CCCNC(=S)NCCCc1cnc[nH]1)c1ccc(Br)cn1,22.4 µM (active),12.6 µM (active),inactive,14.1 µM (active),8.96 µM (active),inactive,inactive,
O=S1(=O)N=C(Oc2ccccc2)c2ccccc21,inactive,inactive,inactive,,inactive,inactive,inactive,-14.1% [at 0.022 µM]
Cc1ccc(-c2nccc(=O)n2CC(=O)NCCc2ccccc2)cc1,inactive,inactive,inactive,inactive,inactive,inactive,,
CCCCNc1ccc(C(=O)OCCN(CC)CC)cc1,inactive,inactive,inactive,inactive,inactive,inactive,inactive,
Cc1nnc(-c2cnn(C)c2N)n1CCCn1ccnc1,inactive,inactive,inactive,inactive,inactive,inactive,inactive,
Cc1ccc(OCCn2c(CCNC(=O)c3cccc(Cl)c3)nc3ccccc32)cc1,inactive,inactive,inactive,inactive,inactive,inactive,,
COc1ccc(CN2C(=O)c3ccccc3NC2c2ccc(OC)c(COc3ccc(NC(C)=O)cc3)c2)cc1 (stereo not given),17.8 µM (active),7.94 µM (active),inactive,2.24 µM (active),6.34 µM (active),inactive,,
N[C@@H](CCC(=O)O)C(=O)Nc1ccc(Cl)cc1C(=O)c1ccc[nH]1,inactive,inactive,inactive,inactive,inactive,inactive,inactive,
N#Cc1c(-c2csc(-c3no[n+]([O-])c3C#N)c2)no[n+]1[O-],14.1 µM (active),6.34 µM (active),inactive,12.7 µM (active),2.25 µM (active),inactive,11.3 µM (active),
Cc1nc2ccccn2c1P(=O)(c1ccccc1)c1ccccc1,inactive,inactive,inactive,inactive,inactive,inactive,inactive,
Cc1nc(C)c(-c2ccc3ncnc(NCc4ncc[nH]4)c3c2)s1,inactive,inactive,inactive,inactive,inactive,inactive,inactive,
CC(=O)N(C(C)=O)n1c(C)nc2sc3c(c2c1=O)CCNC3,inactive,inactive,inactive,inactive,inactive,inactive,inactive,
COc1ccc(C2=Nn3c(nnc3-c3cccc(OC)c3)SC2)cc1,inactive,12.7 µM (active),inactive,inactive,inactive,inactive,inactive,
O=C(C1CCN(c2nc(-c3ccc(Br)cc3)cs2)CC1)N1CCOCC1,inactive,11.3 µM (active),inactive,inactive,inactive,inactive,inactive,
CCc1nn2c(=O)cc(-c3ccncc3)nc2s1,inactive,inactive,inactive,inactive,25.2 µM (active),inactive,inactive,
COc1ccc(C[C@H](N)C(=O)N[C@H]2[C@@H](O)[C@H](n3cnc4c(N(C)C)ncnc43)O[C@@H]2CO)cc1,inactive,inactive,inactive,inactive,inactive,inactive,inactive,
CCOc1ccccc1-c1nnc2n1N=C(c1ccc(OC)cc1)CS2,inactive,7.94 µM (active),inactive,inactive,inactive,inactive,17.9 µM (active),
Fc1ccc(CSc2nc3ncc(Br)cc3[nH]2)cc1,inactive,inactive,inactive,inactive,inactive,inactive,inactive,

SMILES,Potency [1],Potency [2],Potency [3],Potency [4],Potency [5],Potency [6],Potency [7],"activity change, negative = inhibition [4]"
O=C(CSc1nnc(-c2cccc(S(=O)(=O)N3CCCC3)c2)n1-c1ccccc1)Nc1ccc(F)cc1,inactive,inactive,inactive,inactive,inactive,inactive,inactive,
Cc1noc(C)c1-c1csc(N2CCC(C(N)=O)CC2)n1,inactive,inactive,inactive,inactive,inactive,inactive,inactive,
CC(C)(C)c1ccc(C[C@H](C(=O)O)N2C(=O)c3ccc(C(=O)O)cc3C2=O)cc1,inactive,inactive,inactive,inactive,inactive,inactive,inactive,
CC(C)c1ccccc1-c1ncc(F)c(NC(C)(C)c2ccc(-c3cccnc3)cc2)n1,inactive,inactive,inactive,inactive,inactive,inactive,inactive,
CC(=O)SCC(CC(=O)c1ccc(C)cc1)C(=O)O (stereo not given),inactive,inactive,inactive,inactive,inactive,inactive,inactive,
COc1ccc(-c2csc(N3CCC(C(N)=O)CC3)n2)cc1,inactive,inactive,inactive,inactive,inactive,inactive,inactive,
Cc1ccc2nc(-c3ccccn3)c(Nc3ccccc3C)n2c1,inactive,inactive,inactive,inactive,inactive,inactive,inactive,
Cc1ccc2nc3sc(C(=O)NCc4ccco4)cc3cc2c1,12.7 µM (active),11.3 µM (active),inactive,10.1 µM (active),7.12 µM (active),inactive,7.12 µM (active),
CCOC(=O)c1cccc(-n2cnc(/C=C3\NC(=O)N(CC(=O)O)C3=O)c2)c1,inactive,inactive,inactive,inactive,inactive,inactive,inactive,
N[C@@]1(C(=O)O)CC[C@H]2[C@H](C(=O)O)[C@H]21,inactive,inactive,inactive,inactive,inactive,inactive,inactive,
N#CSc1cc(SC#N)c(N)nc1N,14.1 µM (active),5.62 µM (active),3.55 µM (active),10.1 µM (active),1.79 µM (active),inactive,0.896 µM (active),
Nc1nnc(-c2ccc3ccccc3c2)o1,inactive,inactive,inactive,inactive,inactive,inactive,inactive,
N#Cc1nc(NCCO)nc(Nc2ccccc2)n1,inactive,inactive,inactive,inactive,inactive,inactive,inactive,
O=C(O)c1ccc2c(c1)C(=O)N([C@H](Cc1ccc(F)cc1)C(=O)O)C2=O,inactive,inactive,inactive,inactive,inactive,inactive,inactive,
Cc1cccc2c(C(=O)O)cc(Cl)nc12,inactive,inactive,inactive,inactive,inactive,inactive,inactive,
COC(=O)c1ccc2c(c1)S(=O)(=O)N=C2Sc1cc(C)ccc1C,inactive,inactive,inactive,inactive,14.2 µM (active),inactive,inactive,
O=C(O)c1ccc(S(=O)(=O)N[C@H](Cc2ccc(C(F)(F)F)cc2)C(=O)O)cc1,inactive,inactive,inactive,inactive,inactive,inactive,inactive,
C=CCNc1oc(-c2cccs2)nc1C#N,inactive,inactive,inactive,inactive,inactive,inactive,inactive,
c1cncc(-c2ccc(CNc3nc(C4CCCC4)nc4ccccc34)cc2)c1,inactive,inactive,inactive,11.3 µM (active),inactive,inactive,inactive,
O=C1NC(=O)/C(=C/c2cccn2-c2ccc(P(O)O)cc2)N1,inactive,inactive,inactive,inactive,inactive,inactive,inactive,
COc1ccc(C2=Nn3c(nnc3-c3cc(OC)ccc3OC)SC2)c(OC)c1,inactive,17.9 µM (active),inactive,inactive,inactive,inactive,6.34 µM (active),
CC(C)(C)c1ccc(SC2=NS(=O)(=O)c3ccccc32)cc1,inactive,inactive,inactive,inactive,12.7 µM (active),inactive,inactive,
Cc1cccc(OC2=NS(=O)(=O)c3ccccc32)c1,inactive,inactive,inactive,inactive,inactive,inactive,inactive,
Cc1nnc(-c2ccccc2C(C)C)nc1NCc1ccc(-c2cccnc2)cc1,inactive,inactive,inactive,12.7 µM (active),inactive,inactive,inactive,
CC(=O)Nc1ccc(S(=O)(=O)N2CCN(S(=O)(=O)c3ccc4c(c3)OCCO4)CC2)cc1,inactive,inactive,inactive,inactive,inactive,inactive,inactive,
N#Cc1ccccc1OC1=NS(=O)(=O)c2ccccc21,inactive,inactive,inactive,inactive,inactive,inactive,inactive,
